Bioassay records as filed in PubChem BioAssay.
BAZ2B block – qHTS Assay for Inhibitors of BAZ2B | Bromodomain adjacent to zinc finger domain protein 2B (Homo sapiens), Q9UIF8 | AlphaScreen BAZ2B-H3K14Ac peptide displacement | Potency, µM (doses to about 114 µM), inactives show at the top dose activity change, negative = inhibition, actives largely listed as inhibitors | hit rate 4.4% among 360,000 | AID 504333, 2011; note: % is set by controls: 0 for no effect and ±100 for the full control effect; nearly all actives have a fitted effect of over 60% in size
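In this displacement format the biotinylated H3(5-23) peptide acetylated at Lys14 serves as ligand at 50 nM, with BAZ2B at 50 nM in PBS pH 7.4 containing 0.01% Tween-20. Donor and acceptor beads are 10 ug/mL final.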
G9a block – qHTS Assay for Inhibitors of Histone Lysine Methyltransferase G9a; Histone-lysine N-methyltransferase EHMT2 (Homo sapiens), Q96KQ7; G9a H3K9 monomethylation, AlphaScreen, 2 h; Potency, µM (titrated, usually from 102 µM), for the others: at the top dose activity, negative = inhibition, hits mostly inhibitors; hit rate 8.8% among 350,000; AID 504332, 2011; note: % is set by controls: 0 for no effect and ±100 for the full control effect; nearly all actives have a fitted effect of over 75% in size
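Readings reflect AlphaScreen signal from monomethyl-H3K9 antibody detection. HMT at 20 nM; substrate b-H3K9 500 nM; cofactor SAM 20 uM; 2 h RT reaction; compounds tested as titrations in qHTS with 15 min preincubation.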
Sfp inh – qHTS Assay for Inhibitors of Bacillus subtilis Sfp phosphopantetheinyl transferase (PPTase). 4'-phosphopantetheinyl transferase ffp (Bacillus subtilis), Q9F4F7. Biochemical Sfp PPTase activity, qHTS. Potency, µM, for inactives: largest response in the series, negative = inhibition, usual class: inhibitors. hit rate 3.5% among 310,000. AID 1490, 2009;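 note: the enzyme is Sfp with the accession as filed and its product quenches rhodamine fluorescence; 0% = enzyme reaction without inhibitor and -100% = no enzyme wells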
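After 15 min at room temperature with compound, 15 nM Sfp received 5 uM rhodamine-CoA plus 12.5 uM BHQ-2-ybbR (50 mM Hepes pH 7.6, 10 mM MgCl2). Rate came from the fluorescence difference over 30 min, ex 525/em 598 nm.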
L3MBTL1 inh – qHTS Assay for the Inhibitors of L3MBTL1. Lethal(3)malignant brain tumor-like protein 1 (Homo sapiens), Q9Y468. hit rate 0.66% among 230,000. Potency, µM (series often up to 57.1 µM), inactives show at the top dose activity, negative = inhibition, hits mostly inhibitors. AlphaScreen L3MBTL1–H3K9me1 peptide binding; note: % is set by controls: 0 for no effect and ±100 for the full control effect; nearly all actives have a fitted effect of over 60% in size
Target sequence (Q9Y468 whole entry, looked up): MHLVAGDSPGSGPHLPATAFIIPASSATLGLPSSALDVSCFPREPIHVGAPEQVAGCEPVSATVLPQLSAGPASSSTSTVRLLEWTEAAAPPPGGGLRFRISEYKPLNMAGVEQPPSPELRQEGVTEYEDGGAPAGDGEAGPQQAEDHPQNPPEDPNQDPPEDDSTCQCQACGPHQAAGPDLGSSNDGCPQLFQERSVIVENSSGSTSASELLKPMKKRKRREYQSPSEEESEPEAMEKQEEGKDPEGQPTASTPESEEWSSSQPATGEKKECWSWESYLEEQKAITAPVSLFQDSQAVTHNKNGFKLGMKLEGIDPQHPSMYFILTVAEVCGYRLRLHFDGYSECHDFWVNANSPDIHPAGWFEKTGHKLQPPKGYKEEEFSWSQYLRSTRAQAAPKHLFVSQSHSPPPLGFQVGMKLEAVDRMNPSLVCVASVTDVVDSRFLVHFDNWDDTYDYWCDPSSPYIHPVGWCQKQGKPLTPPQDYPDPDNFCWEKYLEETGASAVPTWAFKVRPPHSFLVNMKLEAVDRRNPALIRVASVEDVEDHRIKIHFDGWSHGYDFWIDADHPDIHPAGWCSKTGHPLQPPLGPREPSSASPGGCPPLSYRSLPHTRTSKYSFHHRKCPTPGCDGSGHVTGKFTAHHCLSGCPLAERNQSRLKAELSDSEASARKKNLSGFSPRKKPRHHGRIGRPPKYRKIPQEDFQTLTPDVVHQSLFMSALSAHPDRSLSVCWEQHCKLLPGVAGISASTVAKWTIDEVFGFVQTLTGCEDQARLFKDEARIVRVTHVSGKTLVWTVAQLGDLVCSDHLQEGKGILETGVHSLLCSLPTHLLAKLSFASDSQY
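L3MBTL1 (50 nM) pre-complexed 30 min with biotinylated H3(1-15)K9me1 peptide (75 nM), then compounds added for 30 min at room temperature; AlphaScreen streptavidin donor/nickel chelate acceptor beads (10 ug/mL final) read after 30 min dark incubation.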
HP1b chromo inh – HTS for Inhibitors of HP1-beta Chromodomain Interactions with Methylated Histone Tails; Chromobox protein homolog 1 (Homo sapiens), P83916; AlphaScreen HP1-beta / biotin-H3K9me3 peptide binding; Potency, µM (titrated, usually from 114 µM), for inactives: at the highest dose activity change, negative = inhibition, usual class: inhibitors; hit rate 0.56% among 390,000; AID 540317, 2011; note: nearly all actives have a fitted effect of over 70% in size
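HP1-beta protein (50 nM final) preincubated 30 min at room temperature with biotinylated H3(1-18)K9me3 peptide (50 nM) in PBS pH 7.4, 0.01% Tween-20, then compound added for 30 min. AlphaScreen streptavidin donor/nickel chelate acceptor beads (10 ug/mL final), 30 min dark, luminescence read.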
JMJD2A Tudor inh – qHTS Assay for Inhibitors of JMJD2A-Tudor Domain | Lysine-specific demethylase 4A (Homo sapiens), O75164 | AlphaScreen JMJD2A-Tudor / H3K4me3 peptide binding | Potency, µM (titrated, usually from 114 µM), for inactives: at the highest dose activity change, negative = inhibition, most hits filed as inhibitors | hit rate 4.4% among 390,000 | AID 504339, 2011; note: % is set by controls: 0 for no effect and ±100 for the full control effect; nearly all actives have a fitted effect of over 50% in size
Active calls of the source: *; [ ] = dose if it differs, or a comment. Sampled rows, rich in hits. Any-hit rate of the full collection: about 12%. Calls come from the whole dose curve; as a rule, active = well fitted curve in the direction sought with a large enough effect; inconclusive = small, poorly fitted or top-dose-only effect, or another doubt; inactive = no such curve, though single readings can be large; an effect the other way counts as inactive or inconclusive. Potency is the fitted concentration of half-maximal effect.

COC(=O)c1[nH]c2ccc(C)cc2c1NC(=O)Nc1ccc(OC)cc1 was read as BAZ2B block 13%, G9a block 45µM*, Sfp inh -26%, L3MBTL1 inh 10%, HP1b chromo inh 43% and JMJD2A Tudor inh 8%[11.4 µM].
Screening COc1ccc(CNC2CCCc3ccccc32)cc1OC (stereo not given) returned BAZ2B block 71µM*, G9a block inconclusive, Sfp inh -6%, L3MBTL1 inh 8%, HP1b chromo inh -6% and JMJD2A Tudor inh 11µM*.
Screening CC(=O)NC1C(=O)N(CCc2ccccc2)c2ccc(Br)cc21 (stereo not given) returned BAZ2B block -3%, G9a block 11µM*, Sfp inh -18%, HP1b chromo inh 24% and JMJD2A Tudor inh -22%.
For O=C1N=C(N2CCOCC2)SC1=Cc1ccco1 the results were HP1b chromo inh 22% and JMJD2A Tudor inh -4%.
`COc1ccc(/C=C2\CCC/C(=C\C=N\N(C)C)C2=O)cc1` gave BAZ2B block 32µM*, G9a block inconclusive, Sfp inh -27%, L3MBTL1 inh inconclusive, HP1b chromo inh inconclusive and JMJD2A Tudor inh 32µM*.
`COC(=O)c1cc(NCc2c(F)cccc2Cl)ccc1N1CCOCC1` gave BAZ2B block -34%, G9a block -2%[2.33 µM], Sfp inh -26%, L3MBTL1 inh -3%, HP1b chromo inh 23% and JMJD2A Tudor inh -22%.
For COc1ccc(CNC[C@H]2O[C@@H](n3cnc4c(N)ncnc43)[C@H](O)[C@@H]2O)cc1OC the results were L3MBTL1 inh 3%, HP1b chromo inh 46% and JMJD2A Tudor inh -15%.
For CCOc1ccc(C2C(C(=O)C3CC3)N3C=C(C#N)C=CC3C2(C#N)C#N)cc1 (stereo not given) the results were BAZ2B block -36%, G9a block 25µM*, Sfp inh inconclusive and L3MBTL1 inh -6%.
O=[N+]([O-])c1ccc(CSc2nnc(SCc3ccc(Cl)cc3)s2)cc1 was read as BAZ2B block 8%, G9a block 35µM*, Sfp inh 16%, L3MBTL1 inh -8%, HP1b chromo inh 7% and JMJD2A Tudor inh -28%.
Screening C=CCn1c(SCC(=O)Nc2ccc(C)cc2C)nnc1-c1cccnc1 returned BAZ2B block 0%, G9a block 9%, Sfp inh -8%, HP1b chromo inh 44% and JMJD2A Tudor inh -5%.
For O/N=C/c1cc(Br)ccc1OCc1ccc(F)cc1 the results were HP1b chromo inh 15% and JMJD2A Tudor inh -35%.
Screening CC(=O)N/C(=C/c1ccc(OS(=O)(=O)c2ccc(C)cc2)cc1)C(=O)Nc1ccc(C(=O)O)cc1 returned BAZ2B block -15%, G9a block -30%, Sfp inh 11%, L3MBTL1 inh 7%, HP1b chromo inh -5% and JMJD2A Tudor inh -14%.
For COC(=O)c1ccc(COc2ccccc2/C=N/Nc2cccc(C(=O)O)c2)cc1 the results were BAZ2B block -37%, G9a block 25µM*, Sfp inh 1%, L3MBTL1 inh -14%, HP1b chromo inh 33% and JMJD2A Tudor inh -10%.
For CCC(C)(C)C1CCC2(CC1)NC(=O)N(CC(=O)N(C)Cc1ccc3c(c1)OCCO3)C2=O (stereo not given) the results were BAZ2B block 0%, G9a block 13%[59 µM], L3MBTL1 inh -2%, HP1b chromo inh 32% and JMJD2A Tudor inh -2%.
CCOc1ccc(N2C(=O)c3[nH]nc(-c4ccc(OC)cc4)c3C2c2cccs2)cc1 (stereo not given) was read as BAZ2B block -33%, G9a block 12%[59 µM], HP1b chromo inh 14% and JMJD2A Tudor inh -27%.
